{
  "source": "PubChem BioAssay AID2284370",
  "about": "(EPA ToxCast)",
  "note": "Records with an inconclusive call do not appear. Calls of active or inactive are those of the source. The calls were made as follows: active = hit-call score of the fitted dose curve at least 0.9, where 1 is the maximum; inconclusive = response in the unintended direction; inactive = score below 0.9.",
  "data": [
    {"molecular_target": "human Androgen Receptor (AR), AR (gene 367) (UniProt P10275)", "sequence (P10275 whole entry, looked up)": "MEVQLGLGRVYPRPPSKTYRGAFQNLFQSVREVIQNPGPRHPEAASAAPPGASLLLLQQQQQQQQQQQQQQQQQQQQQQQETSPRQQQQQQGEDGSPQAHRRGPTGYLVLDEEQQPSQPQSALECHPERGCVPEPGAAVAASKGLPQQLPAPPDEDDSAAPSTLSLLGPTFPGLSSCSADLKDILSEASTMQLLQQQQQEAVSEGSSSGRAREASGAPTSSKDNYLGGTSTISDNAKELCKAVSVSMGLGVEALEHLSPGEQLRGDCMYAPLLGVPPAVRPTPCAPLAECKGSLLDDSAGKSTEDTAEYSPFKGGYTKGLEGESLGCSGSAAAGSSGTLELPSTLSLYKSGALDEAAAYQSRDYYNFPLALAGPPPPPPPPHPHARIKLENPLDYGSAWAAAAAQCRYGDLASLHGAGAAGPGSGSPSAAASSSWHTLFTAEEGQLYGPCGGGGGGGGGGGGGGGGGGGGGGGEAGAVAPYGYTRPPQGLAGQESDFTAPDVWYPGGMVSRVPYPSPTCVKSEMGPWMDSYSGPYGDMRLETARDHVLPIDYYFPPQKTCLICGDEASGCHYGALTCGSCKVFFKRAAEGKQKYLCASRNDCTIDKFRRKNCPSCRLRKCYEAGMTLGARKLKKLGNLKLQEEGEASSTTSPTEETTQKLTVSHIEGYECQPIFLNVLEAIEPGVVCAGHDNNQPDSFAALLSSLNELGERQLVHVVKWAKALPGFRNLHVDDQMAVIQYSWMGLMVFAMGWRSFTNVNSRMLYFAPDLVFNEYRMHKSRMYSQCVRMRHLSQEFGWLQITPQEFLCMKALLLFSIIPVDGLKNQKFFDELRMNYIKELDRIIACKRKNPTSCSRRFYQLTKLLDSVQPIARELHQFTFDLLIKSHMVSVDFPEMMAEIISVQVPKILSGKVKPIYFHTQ", "test": "ATG_hAR_EcoTox2: Attagene TRANS-FACTORIAL EcoTox-2 HepG2 Assay for human Androgen Receptor (AR)", "method": "ATG_EcoTox2 is a cell-based, multiplexed assay created by modifying the existing Attagene TRANS-FACTORIAL system to include a panel of nuclear receptors from some or all the following species: human (Homo sapiens), african clawed frog (Xenopus laevis), rainbow trout (Oncorhynchus mykiss), japanese medaka (Oryzias latipes), and zebrafish (Danio rerio). The ECOTOX2-FACTORIAL format uses HepG2, a human liver cell line, with measurements taken at 24 hours after chemical dosing in a 24-well plate. ATG_hAR_EcoTox2 is one of 29 assay components calculated in the ATG_EcoTox2 assay. It is designed to make measurements of mRNA induction, a form of inducible reporter, as detected with fluorescence intensity signals by Reverse transcription polymerase chain reaction (RT-PCR) and Capillary electrophoresis technology.The assay endpoint ATG_hAR_EcoTox2 was analyzed in the positive analysis fitting direction relative to DMSO as the negative control and baseline of activity. Using a type of inducible reporter, measures of mRNA for gain-of-signal activity can be used to understand the reporter gene at the transcription factor-level as they relate to the gene AR. Furthermore, this assay endpoint can be referred to as a primary readout, because this assay has produced multiple assay endpoints where this one serves a reporter gene function. To generalize the intended target to other relatable targets, this assay endpoint is annotated to the nuclear receptor intended target family, where the subfamily is steroidal.\nHuman liver HepG2 cells are transiently transfected with multiple reporter transcription units (MRTUs) in 6-well plates using FuGene 6 reagent (Roche; 3 ml FuGene/1 mg DNA). The MRTU constructs are regulated by a cis-regulating element (promoter). Each RTU expresses a GAL4-UAS that regulates the transcription of a nearby target reporter gene sequence. A major difference between the CIS and TRANS system is that in CIS activities of endogenous TFs are measured, whereas the TRANS assay evaluates changes in activities of exogenous, chimeric NR-Gal4 proteins. […] At the end of 24 hour incubation, total RNA was isolated using TriZol reagent (Invitrogen). The isolated RNA is then reverse-transcribed using oligo(dT) primer and Mo-MLV reverse transcriptase (Invitrogen) with DNAse I (Ambion) treatment for 30 min. The one-tenth of the produced cDNA was amplified by PCR using Taq DNA polymerase (Invitrogen) and two reporter sequence-specific primers. […] The fragments were purified using Qiaquick PCR columns (Qiagen), analyzed on an ABI 3130xL genetic analyzer (Applied Biosystems) with peak positions identified by using a set of X-rhodamine (ROX)-labeled MapMarker1000 molecular weight standards (BioVentures). […]", "values": [
      {"smiles": "Cc1ccc(C)c(OCCCC(C)(C)C(=O)O)c1", "outcome": "inactive"},
      {"smiles": "CC(C)(Oc1ccc(C2CC2(Cl)Cl)cc1)C(=O)O", "note": "(centres undefined)", "outcome": "inactive"},
      {"smiles": "CC(c1cc2ccccc2s1)N(O)C(N)=O", "note": "(centres undefined)", "outcome": "inactive"},
      {"smiles": "CC(C)OC(=O)C(C)(C)Oc1ccc(C(=O)c2ccc(Cl)cc2)cc1", "outcome": "inactive"}
    ]}
  ]
}
